Pf Dd2 inh: inhibitors of Plasmodium falciparum Dd2 growth | P. falciparum Dd2 growth, SYBR Green, 72 h | Potency, µM (doses to about 28.9 µM), without a hit: at the top dose activity, negative = inhibition, usual class: inhibitors | hit rate 4.3% among 120,000; active = well fitted inhibition curve with a large enough effect;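 note: plate controls were DMSO vehicle for no effect and reference drug for full effect; nearly all actives have a fitted effect of over 65% in size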
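Infected erythrocytes (Dd2, 0.3% parasitemia, 2.5% hematocrit final) are added to compound in RPMI-1640/Albumax II medium, grown 72 h at 37C in low oxygen, then lysed with saponin/Triton-X containing SYBR Green and read by fluorescence.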
Numbers without * were called inactive; i = inactive; [ ] = dose if it differs, or a comment. Many of the other results were omitted from the sample, so hits are more common in it than they were. Potency is the fitted concentration of half-maximal effect.

SMILES | Pf Dd2 inh
O=C(c1[nH]nc2c1COc1ccccc1-2)N1CCCC(Cc2nc(C3CCOCC3)no2)C1 (stereo not drawn) | i
CCNC(=O)N1CCCC1c1noc(CCC(=O)N2CCN(c3ccccc3)CC2)n1 (stereo not drawn) | -17.6%
CC(C)(CC(=O)O)CC(=O)N1Cc2[nH]cnc2C[C@H]1C(=O)NC1CCCCC1 | -12.6%[44.1 µM]
COc1ccc(C)cc1NC(=O)N(Cc1ccc(C)o1)C1CCN(C(C)=O)CC1 | -16.9%
CCOc1ccccc1NC(=O)Nc1nnc(N2CCCCCC2)s1 | -25.6%
O=C(O)Cn1nc(N2CCN(c3ccc(F)cc3)CC2)ccc1=O | 25.1%
O=C(NCCN1CCCCC1)c1ccc(Cn2c(SCc3ccc(F)cc3)nc3cccnc32)cc1 | 7.08µM*
COc1cccc(CN2C[C@@H]3C(=O)N(CCN4CCc5ccccc5C4)C(=O)[C@@H]3C2)c1OC | 7.08µM*
O=C(Nc1ccc(F)cc1Cl)C1CCN(c2ncnc3c2nc2n3CCCCC2)CC1 | 2.82µM*
CCc1c(CN2CCN(c3cccc(C)c3)C(C)C2)csc1C (stereo not drawn) | 0.2%
Cc1nc(CN2C(=O)OC3(CCN(C(=O)Cc4ccc(O)cc4)CC3)C2(C)c2ccccc2)cs1 (stereo not drawn) | i
CCN(CC)C(=O)CC[C@H]1CNC(=O)[C@@H]2[C@@H](CCN2C(C)C)N1C | -1.5%[44.1 µM]
COC(=O)CNC(=O)c1nc(-c2ccc(Cl)cc2Cl)c2cnccn12 | -22.0%
Cc1ccc(C(=O)NC(C(=O)N2CCCC2)C2CCN(C(=O)c3ccc4c(c3)OCO4)CC2)cc1 (stereo not drawn) | i
COc1cccc(-c2ccc(CN3CCN(c4cc(Cl)ncn4)C(=O)C3)cc2)c1 | -23.0%
Cc1ccc(C(=O)N2CCc3sc(C(=O)O)cc3C2)cc1 | 17.7%
CCC(=O)N1CCC(Oc2ccc(C(=O)N3CCOCC3)cn2)C1 (stereo not drawn) | 30.6%
CC(C)(C)C(=O)N1CCC(c2nn(-c3ccc(Cl)cc3)c(=O)[nH]2)CC1 | 8.91µM*
CC1=C(C(=O)Nc2ccc(C)cc2C)C(c2ccc[nH]2)n2ncnc2N1 (stereo not drawn) | 28.5%
COc1ccc(-n2nc(C(=O)N(C)c3cc(C)ccc3C)c3c4ccccc4n(C)c3c2=O)cc1Cl | 21.5%
Cc1ccccc1Oc1ncccc1CNCc1cccc(O)c1 | 12.6µM*
O=C(Cn1cc(C(F)(F)F)ccc1=O)N1CCC2(CCCNC2=O)C1 (stereo not drawn) | -10.9%
COc1ccc(CNC(=O)CC[C@H]2CNC(=O)[C@@H]3[C@@H](CCN3C3CCCCC3)N2C)cc1 | i
Cc1ccc(C2=NC3(CCN(C(=O)c4ccc(C)s4)CC3)ON2)cc1 | -11.4%
CC(=O)c1ccc(NC(=O)O[C@@H]2CO[C@H]3[C@@H]2OC[C@@H]3n2nnnc2-c2ccc(CN3CCOCC3)cc2)cc1 | i
SMILES | Pf Dd2 inh
Cc1cc(Br)ccc1NC(=O)Cn1nc2c(cc1=O)CCCCC2 | -17.5%
Oc1ccccc1CN1CCNc2cnc(OCc3cccnc3)cc2C1 | i
COc1ccccc1-c1ccnc(N[C@H]2CO[C@H]3[C@@H]2OC[C@@H]3NC(=O)NC2CCCCC2)n1 | -14.9%
COc1ccccc1Nc1ncc2c(n1)CCN(Cc1ccc(C)s1)C2 | 68.7%
COc1ccc(-c2ccccc2NC(=O)C2CCCN2C(=O)CC(C)(C)C)cc1 (stereo not drawn) | -2.9%
CC(C)(C)c1ccnc(N[C@H]2CO[C@H]3[C@@H]2OC[C@@H]3NC(=O)NCc2ccccc2)n1 | 5.01µM*
CC1=C[C@@H](CNC(=O)C(C)(C)C)[C@H](C(C)C)C[C@H]1CC(=O)N1CCN(c2ccccn2)CC1 | -5.6%
CCCn1nc(C)c(Cn2cc(-c3nccn3C)nn2)c1C | -12.1%
COC(=O)[C@@H]1Cc2c([nH]c3ccccc23)[C@H]2C[C@@H](NCCO)C[C@@H](c3ccc(F)cc3)N21 | i
O=C1Cc2c(-c3ccccc3OCc3ccccc3)n[nH]c2CN1Cc1ccccn1 | 10µM*
O=C(Nc1cc(F)cc(F)c1)c1cnc(-c2ccc(F)cc2)nc1-c1ccncc1 | 10µM*
CN(C)C(=O)c1ccc(-c2ncc3c(n2)OCCN(CC2CC2)C3=O)cc1 | i
Cc1ccc(-n2ncc(C(=O)NCCCN3CCN(C)CC3)c2C2CCN(C(=O)OC(C)(C)C)CC2)cc1 | i
Cc1ccc(C(=O)N2CCCOCCNC(=O)CC2)s1 | 12.5%
CCOC(=O)C1(Cc2ccc(OC)cc2)CCN(C(=O)C(C)Oc2ccccc2)CC1 (stereo not drawn) | -9.5%
CCc1c(C)cc(C(=O)N[C@@H]2[C@@H](Cc3ccccc3)[C@H]3OCC[C@@H]23)c(=O)n1C | -16.3%
COc1ccc(CN2CC(Oc3ccc(F)cc3F)C2)cc1 | -29.7%[44.1 µM]

Source: PubChem BioAssay
